Experimental data: the supplement of paper PMC10849652
Targets with a hit are over-represented here; the source holds about 8,800 in all. About 0.5% of all pairs of compound and target were hits.

Columns and labels:
Assay in all cases: log2 fold change, soluble protein after heating vs DMSO (PISA); higher = thermal stabilisation; K562 lysate, 10 uM; active = over 0.2 and 3.5 SD of the protein, either way, in both replicates (recomputed)
ibrutinib = compound: C=CC(=O)N1CCC[C@@H](n2nc(-c3ccc(Oc4ccccc4)cc3)c3c(N)ncnc32)C1 [ibrutinib]
How it was run: (§1)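 To prepare the extract, K562 pellets were dounce-homogenised in PBS pH 7.4 with 1 mM MgCl2, giving crude material at 1 mg/mL protein. This was treated with 10 μM compound for 30 min, then heated in aliquots for 3 min over 48°C-58°C before pooling and addition of NP-40 to 0.5% at 4°C. Centrifugation at 21,000xg for 90 min left soluble protein in the supernatant, which TMTpro 16plex LC-MS/MS quantified with equalised channel sums. Results are log-two fold changes in thermal stability compared with solvent controls, from duplicates.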

[1] = compound: CC(=O)c1cnc2ccc(-c3cc(Cl)c(O)c(Cl)c3)nc2c1N[C@H]1CC[C@H](CN(C)C)CC1
How it was run: as §1

ralimetinib = compound: CC(C)(C)Cn1c(N)nc2ccc(-c3[nH]c(C(C)(C)C)nc3-c3ccc(F)cc3)nc21 [ralimetinib]
How it was run: as §1

[2] = compound: CC(C)(O)CC(=O)NCCn1ccc2ncnc(Nc3ccc(Oc4cccc(C(F)(F)F)c4)c(Cl)c3)c21
How it was run: as §1

[3] = compound: CC(C)C1=C2N=C(C=C(N2N=C1)NCC3=CC=CC=C3)NCCCCCCN
How it was run: as §1

[4] = compound: CC1=C(C(CC(=O)N1)C2=CC=C(C=C2)C(F)(F)F)C(=O)NC3=C(C=C4C(=C3)C=NN4)F
How it was run: as §1

[5] = compound: CC1=C(C2=C(C=C1)C(=O)C3=CC=CC=C3N2CCCN)C
How it was run: as §1

[6] = compound: CC1=C(C=C(C=C1)NC(=O)C2=CC(=CC=C2)N(C)C)NC(=O)C3=CC=C(C=C3)O
How it was run: as §1

[7] = compound: CC1=CC=C(C=C1)SC2=C3C=C(SC3=CN=C2)C(=O)N
How it was run: as §1

vemurafenib = compound: CCCS(=O)(=O)Nc1ccc(F)c(C(=O)c2c[nH]c3ncc(-c4ccc(Cl)cc4)cc23)c1F [vemurafenib]
How it was run: as §1

[8] = compound: CCCS(=O)(=O)Nc1ccc(F)c(C(=O)c2c[nH]c3ncc(Cl)cc23)c1F
How it was run: as §1

barasertib = compound: CCN(CCCOc1ccc2c(Nc3cc(CC(=O)Nc4cccc(F)c4)[nH]n3)ncnc2c1)CCOP(=O)(O)O [barasertib]
How it was run: as §1

[9] = compound: CC[C@@H]1C(=O)N(C)c2cnc(Nc3ccc(C(=O)NC4CCN(C)CC4)cc3OC)nc2N1C1CCCC1
How it was run: as §1

volasertib = compound: CC[C@@H]1C(=O)N(C)c2cnc(Nc3ccc(C(=O)N[C@H]4CC[C@H](N5CCN(CC6CC6)CC5)CC4)cc3OC)nc2N1C(C)C [volasertib]
How it was run: as §1

[10] = compound: CCn1c(C(=O)N(C2CC2)C2CC2)cc2c3c(ncn3C)c(Nc3cc(C)n(C)n3)nc21
How it was run: as §1

[11] = compound: CCn1cc(-c2ccnc3[nH]c(-c4cccc(CN(C)C)c4)cc23)c(-c2ccc(NC(=O)N(C)C)cc2)n1
How it was run: as §1

[12] = compound: CN1CCC(CNc2ccc3ncc(-c4cccc(OC(F)(F)F)c4)n3n2)CC1
How it was run: as §1

saracatinib = compound: CN1CCN(CCOc2cc(OC3CCOCC3)c3c(Nc4c(Cl)ccc5c4OCO5)ncnc3c2)CC1 [saracatinib]
How it was run: as §1

[13] = compound: CC1=C(C=C(C=C1)NC(=O)C2=CC(=CC=C2)C(C)(C)C#N)NC3=CC4=C(C=C3)N=CN(C4=O)C
How it was run: as §1

sotrastaurin = compound: CN1CCN(c2nc(C3=C(c4c[nH]c5ccccc45)C(=O)NC3=O)c3ccccc3n2)CC1 [sotrastaurin]
How it was run: as §1

Measured: log2 fold change

NSA2 (UniProt O95478)
inactive: ibrutinib 0.154 | [1] 0.068 | ralimetinib 0.012 | [2] 0.082 | [3] 0.01 | [4] -0.043 | [5] 0.223 | [6] -0.155 | [7] -0.027 | vemurafenib -0.035 | [8] 0.101 | barasertib -0.093 | [9] 0.067 | volasertib 0.034 | [10] -0.043 | [11] -0.441 | [12] -0.221 | saracatinib -0.084

NUB1 isoform 2 (UniProt Q9Y5A7)
Chain of UniProt Q9Y5A7 (Q9Y5A7 whole entry, looked up): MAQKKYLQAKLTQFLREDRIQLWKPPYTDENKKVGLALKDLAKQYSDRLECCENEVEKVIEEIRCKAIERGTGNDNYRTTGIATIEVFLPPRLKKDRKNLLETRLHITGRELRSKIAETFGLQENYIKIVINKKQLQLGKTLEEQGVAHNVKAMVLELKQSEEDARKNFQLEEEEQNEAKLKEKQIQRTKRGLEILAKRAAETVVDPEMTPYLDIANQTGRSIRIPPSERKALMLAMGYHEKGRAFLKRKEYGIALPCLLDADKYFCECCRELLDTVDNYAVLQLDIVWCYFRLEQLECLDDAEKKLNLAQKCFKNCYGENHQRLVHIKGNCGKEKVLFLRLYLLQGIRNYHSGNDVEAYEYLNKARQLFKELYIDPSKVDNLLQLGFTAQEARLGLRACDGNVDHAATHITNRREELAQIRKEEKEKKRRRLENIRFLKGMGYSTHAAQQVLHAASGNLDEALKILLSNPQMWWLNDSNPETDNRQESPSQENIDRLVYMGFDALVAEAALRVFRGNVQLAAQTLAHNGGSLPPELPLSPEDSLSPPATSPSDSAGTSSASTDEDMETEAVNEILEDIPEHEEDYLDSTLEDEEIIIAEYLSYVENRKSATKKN
inactive: [13] 0.075 | sotrastaurin -0.003

NRIP1 (UniProt P48552)
Chain of UniProt P48552 (P48552 whole entry, looked up): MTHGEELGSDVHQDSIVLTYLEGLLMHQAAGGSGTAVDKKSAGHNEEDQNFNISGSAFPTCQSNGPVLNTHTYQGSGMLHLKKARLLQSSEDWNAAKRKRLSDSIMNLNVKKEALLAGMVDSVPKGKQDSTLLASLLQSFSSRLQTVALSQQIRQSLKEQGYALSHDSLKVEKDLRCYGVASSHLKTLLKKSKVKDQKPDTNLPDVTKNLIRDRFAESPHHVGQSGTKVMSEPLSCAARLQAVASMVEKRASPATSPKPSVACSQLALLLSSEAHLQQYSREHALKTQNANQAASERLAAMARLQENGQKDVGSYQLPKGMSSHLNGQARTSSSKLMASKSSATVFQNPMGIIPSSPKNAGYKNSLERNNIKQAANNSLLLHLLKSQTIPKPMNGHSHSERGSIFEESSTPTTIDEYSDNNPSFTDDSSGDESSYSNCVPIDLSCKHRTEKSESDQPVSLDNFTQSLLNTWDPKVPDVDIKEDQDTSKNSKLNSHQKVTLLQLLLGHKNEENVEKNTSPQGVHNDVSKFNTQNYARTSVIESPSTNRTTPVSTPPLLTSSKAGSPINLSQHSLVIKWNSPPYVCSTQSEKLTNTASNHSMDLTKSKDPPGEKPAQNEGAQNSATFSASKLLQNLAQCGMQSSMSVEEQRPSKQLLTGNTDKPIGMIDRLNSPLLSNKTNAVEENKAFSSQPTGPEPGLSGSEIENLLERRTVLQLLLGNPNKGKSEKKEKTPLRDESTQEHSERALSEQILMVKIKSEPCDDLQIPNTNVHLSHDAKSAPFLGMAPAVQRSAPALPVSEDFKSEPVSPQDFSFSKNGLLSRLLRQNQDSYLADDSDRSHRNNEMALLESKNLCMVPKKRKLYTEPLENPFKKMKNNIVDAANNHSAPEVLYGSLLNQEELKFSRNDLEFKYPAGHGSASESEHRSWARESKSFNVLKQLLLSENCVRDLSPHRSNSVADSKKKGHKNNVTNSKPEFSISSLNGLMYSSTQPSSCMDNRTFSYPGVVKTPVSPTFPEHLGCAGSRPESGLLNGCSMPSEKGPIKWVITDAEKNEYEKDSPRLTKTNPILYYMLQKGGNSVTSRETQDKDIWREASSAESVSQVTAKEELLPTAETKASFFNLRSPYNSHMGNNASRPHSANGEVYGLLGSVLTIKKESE
inactive: ibrutinib -0.018 | [1] -0.055 | ralimetinib -0.05 | [2] -0.165 | [3] -0.007 | [4] 0.093 | [5] -0.217 | [13] 0.175 | [6] -0.005 | [7] -0.102 | [8] 0.024 | barasertib 0.076 | volasertib -0.055 | [10] -0.124 | [12] 0.17 | saracatinib -0.071 | sotrastaurin -0.074
active: [11] -0.651

PANK2 (UniProt Q9BZ23)
Chain of UniProt Q9BZ23 (Q9BZ23 whole entry, looked up): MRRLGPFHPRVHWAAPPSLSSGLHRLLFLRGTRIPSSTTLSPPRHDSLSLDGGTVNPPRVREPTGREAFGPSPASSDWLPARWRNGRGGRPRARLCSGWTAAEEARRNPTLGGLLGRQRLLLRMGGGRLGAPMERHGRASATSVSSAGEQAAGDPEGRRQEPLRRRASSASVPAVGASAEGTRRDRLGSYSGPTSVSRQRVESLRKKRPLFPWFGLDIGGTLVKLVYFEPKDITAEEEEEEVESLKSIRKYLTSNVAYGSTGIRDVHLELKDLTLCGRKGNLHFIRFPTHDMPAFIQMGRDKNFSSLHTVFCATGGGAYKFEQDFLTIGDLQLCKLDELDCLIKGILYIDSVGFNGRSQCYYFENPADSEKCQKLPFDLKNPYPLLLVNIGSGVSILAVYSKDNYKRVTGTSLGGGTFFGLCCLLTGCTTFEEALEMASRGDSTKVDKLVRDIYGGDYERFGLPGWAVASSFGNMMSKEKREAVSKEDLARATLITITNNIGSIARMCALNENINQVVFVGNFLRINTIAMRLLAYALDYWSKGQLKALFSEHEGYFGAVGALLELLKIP
inactive: ibrutinib -0.056 | [1] 0.001 | ralimetinib -0.069 | [2] -0.047 | [4] -0.073 | [5] -0.126 | [13] -0.046 | [6] -0.002 | [7] 0.023 | vemurafenib 0.093 | [8] -0.036 | barasertib -0.047 | [9] 0.011 | volasertib -0.086 | [10] 0.002 | [11] -0.167 | [12] -0.057 | saracatinib 0.068 | sotrastaurin 0.027

PAPOLG (UniProt Q9BWT3)
Chain of UniProt Q9BWT3 (Q9BWT3 whole entry, looked up): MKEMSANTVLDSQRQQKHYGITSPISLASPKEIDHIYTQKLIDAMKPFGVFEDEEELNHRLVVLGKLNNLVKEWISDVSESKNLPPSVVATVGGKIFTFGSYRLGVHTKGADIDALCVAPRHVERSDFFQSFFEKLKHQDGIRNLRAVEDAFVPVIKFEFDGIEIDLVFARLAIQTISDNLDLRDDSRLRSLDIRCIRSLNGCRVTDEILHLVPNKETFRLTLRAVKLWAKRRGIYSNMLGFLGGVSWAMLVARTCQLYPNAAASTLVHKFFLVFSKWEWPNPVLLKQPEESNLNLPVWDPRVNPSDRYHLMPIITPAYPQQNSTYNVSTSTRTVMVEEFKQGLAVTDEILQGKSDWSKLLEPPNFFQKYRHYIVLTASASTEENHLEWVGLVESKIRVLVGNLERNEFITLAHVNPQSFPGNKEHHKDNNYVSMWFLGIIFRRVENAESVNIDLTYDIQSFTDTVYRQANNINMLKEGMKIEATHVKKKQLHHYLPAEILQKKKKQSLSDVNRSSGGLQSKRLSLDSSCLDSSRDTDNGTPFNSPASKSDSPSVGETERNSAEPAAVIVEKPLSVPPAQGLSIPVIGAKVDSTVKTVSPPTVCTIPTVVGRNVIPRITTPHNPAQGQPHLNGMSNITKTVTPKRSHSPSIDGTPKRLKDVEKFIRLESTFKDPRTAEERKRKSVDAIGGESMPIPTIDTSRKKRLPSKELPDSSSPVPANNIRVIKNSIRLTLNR
inactive: ralimetinib 0.01 | [2] -0.071 | [3] -0.19 | [4] -0.089 | [5] 0.012 | [13] -0.028 | [6] -0.092 | vemurafenib -0.176 | [9] -0.04 | [10] -0.02 | [11] -0.013 | [12] -0.049 | saracatinib -0.235 | sotrastaurin 0.031

NUDT5 (UniProt C9JYY9)
inactive: [3] -0.111 | [4] -0.05 | [9] 0.036

MYO9A isoform 4 (UniProt B2RTY4)
active: vemurafenib 0.248
inactive: ibrutinib -0.057 | [1] 0.016 | ralimetinib 0.022 | [2] 0.068 | [3] 0.03 | [4] -0.031 | [5] -0.142 | [13] -0.037 | [6] 0.043 | [7] -0.005 | [8] 0.023 | barasertib 0.053 | volasertib -0.028 | [10] -0.019 | [11] -0.021 | [12] 0.002 | saracatinib -0.068 | sotrastaurin 0.093

P2RY1 (UniProt P47900)
Chain of UniProt P47900 (P47900 whole entry, looked up): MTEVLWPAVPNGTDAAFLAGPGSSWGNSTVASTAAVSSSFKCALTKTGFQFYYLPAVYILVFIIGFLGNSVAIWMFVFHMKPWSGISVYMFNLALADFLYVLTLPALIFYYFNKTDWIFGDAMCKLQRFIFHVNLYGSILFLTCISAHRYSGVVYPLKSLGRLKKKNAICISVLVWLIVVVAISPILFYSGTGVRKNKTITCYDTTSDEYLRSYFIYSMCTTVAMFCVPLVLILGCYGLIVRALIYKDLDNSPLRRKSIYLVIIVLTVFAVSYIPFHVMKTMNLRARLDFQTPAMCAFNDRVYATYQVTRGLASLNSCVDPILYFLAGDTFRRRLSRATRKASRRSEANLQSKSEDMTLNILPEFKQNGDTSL
inactive: ibrutinib -0.026 | [1] 0.102 | ralimetinib -0.045 | [2] -0.107 | [3] -0.322 | [5] 0.064 | [6] -0.009 | [7] 0.058 | [8] -0.08 | barasertib 0.034 | [9] 0.006 | volasertib -0.111 | [10] 0.022 | [11] 0.057 | [12] 0.093 | saracatinib 0.015

MT-ATP8 (UniProt P03928)
Chain of UniProt P03928 (P03928 whole entry, looked up): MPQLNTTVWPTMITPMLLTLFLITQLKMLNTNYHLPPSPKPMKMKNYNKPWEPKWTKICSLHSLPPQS
active: [11] 0.711
inactive: ibrutinib -0.035 | [1] -0.052 | ralimetinib 0.005 | [2] -0.109 | [3] -0.087 | [4] -0.082 | [13] 0.153 | [6] 0.047 | [7] 0.104 | vemurafenib 0.033 | [8] -0.036 | barasertib 0.057 | [9] 0.063 | volasertib 0.015 | [10] 0.128 | [12] -0.144 | sotrastaurin -0.084

MXRA7 (UniProt P84157)
Chain of UniProt P84157 (P84157 whole entry, looked up): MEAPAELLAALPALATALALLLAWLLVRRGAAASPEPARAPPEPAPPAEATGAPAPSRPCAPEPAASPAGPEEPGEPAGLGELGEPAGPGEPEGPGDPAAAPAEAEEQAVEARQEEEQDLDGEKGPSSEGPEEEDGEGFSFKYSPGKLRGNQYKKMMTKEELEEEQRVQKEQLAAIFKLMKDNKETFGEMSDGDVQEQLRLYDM
inactive: [1] -0.234 | ralimetinib 0.108 | [2] 0.027 | [3] -0.057 | [4] -0.074 | [5] 0.024 | [13] 0.021 | [6] 0.045 | [7] -0.023 | vemurafenib -0.134 | [8] 0.094 | [9] -0.006 | volasertib 0.054 | [10] 0.049 | [11] -0.182 | [12] 0.167 | saracatinib 0.02 | sotrastaurin -0.064
